This is one part of a sample in which hits are shown more often than they occur.
PRC2 inh – inhibitors of human EZH2/PRC2 methyltransferase | Q15910 | PRC2 H3K27 methylation, DELFIA TRF, 1 h | inhibition, % at 12.5 µM | 0.35% of 57,000 active;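 active = mean inhibition of replicates at least 50% and every single replicate also reaching 50%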;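 also: dimethyl H3K27 on biotinylated H3 21-44 peptide detected by antibody; plate controls were median neutral control wells for no effect and median positive control wells for full effect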
Target sequence (Q15910 whole entry, looked up): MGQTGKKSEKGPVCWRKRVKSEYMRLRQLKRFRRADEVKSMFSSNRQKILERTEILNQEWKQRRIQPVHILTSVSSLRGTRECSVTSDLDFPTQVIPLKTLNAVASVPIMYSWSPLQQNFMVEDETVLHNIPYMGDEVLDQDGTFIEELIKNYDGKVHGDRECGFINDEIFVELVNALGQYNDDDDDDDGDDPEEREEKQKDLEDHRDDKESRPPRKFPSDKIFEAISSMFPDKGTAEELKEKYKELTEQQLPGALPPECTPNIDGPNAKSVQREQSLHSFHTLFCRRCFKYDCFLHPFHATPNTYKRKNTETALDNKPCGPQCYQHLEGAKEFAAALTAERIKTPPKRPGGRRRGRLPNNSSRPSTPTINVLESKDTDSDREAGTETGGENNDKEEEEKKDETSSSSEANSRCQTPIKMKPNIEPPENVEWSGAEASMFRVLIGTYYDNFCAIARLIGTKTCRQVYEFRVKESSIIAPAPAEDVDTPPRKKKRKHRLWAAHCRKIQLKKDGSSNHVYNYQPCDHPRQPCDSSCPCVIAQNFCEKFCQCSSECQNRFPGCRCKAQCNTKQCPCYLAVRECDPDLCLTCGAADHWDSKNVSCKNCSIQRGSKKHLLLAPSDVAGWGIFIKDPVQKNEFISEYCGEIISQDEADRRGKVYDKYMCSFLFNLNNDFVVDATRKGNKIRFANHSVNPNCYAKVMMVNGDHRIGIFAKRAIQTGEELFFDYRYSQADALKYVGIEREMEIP
* hit, by the source's call.

SMILES	PRC2 inh
O=c1c(O)c(-c2ccccc2)oc2cc(O)cc(O)c12	-1
O=C(CCCCCCC(=O)Nc1ccccc1O)N/N=C/[C@H](O)[C@@H](O)[C@H](O[C@@H]1O[C@H](CO)[C@H](O)[C@H](O)[C@H]1O)[C@H](O)CO	-4
Cc1cc(Cl)c(S(=O)(=O)Nc2cccc(C(F)(F)F)c2)cc1OCC(N)=O	2
O=C(O)CCCC[C@@H]1SC[C@@H]2NC(=O)N[C@@H]21	99*
C[C@@H]1CC[C@]2(C(=O)O[C@@H]3O[C@H](CO)[C@@H](O)[C@H](O)[C@H]3O)CC[C@]3(C)C(=CCC4[C@@]5(C)C[C@@H](O)[C@H](O)C(C)(C)C5CC[C@]43C)C2[C@]1(C)O (some centres not stated)	36
O=C(CSc1nc2ccccc2c(=O)[nH]1)Nc1ccc(Br)c(Cl)c1	55*
C[C@H]1O[C@@H](O[C@H]2CC[C@@]3(C)C(CC[C@]4(C)C3CC=C3C5CC(C)(C)CC[C@]5(C(=O)O)CC[C@]34C(=O)O)C2(C)C)[C@H](O)[C@@H](O)[C@H]1O (some centres not stated)	3
Cc1ccc2c(CC(=O)Nc3cccc([N+](=O)[O-])c3)coc2c1C	51*
COc1cccc2c1C(=O)CC(c1ccccc1)O2 (configuration not stated)	-11
C[C@H](CO)N1C[C@H](C)[C@@H](CN(C)Cc2cccc(C(=O)O)c2)Oc2cc(Br)ccc2S1(=O)=O	13
O=[N+]([O-])c1ccc(NCCNCCO)cc1	7
CCOc1ccccc1-c1nc(SCC(=O)Nc2sc3c(c2C#N)CCCC3)n[nH]1	-27
Cc1c(CCC(=O)O)c(=O)oc2cc(OCC(=O)O)ccc12	-22
C[C@H]1CN([C@@H](C)CO)S(=O)(=O)c2ccc(C3=CCCC3)cc2O[C@@H]1CN(C)C(=O)CC1CC1	9
COc1ccccc1NC(=O)C(Cc1ccccc1)N1C(=O)C2C3c4ccccc4C(c4ccccc43)C2C1=O (configuration not stated)	-2
CC1(C)CC[C@]2(C(=O)O[C@@H]3O[C@H](CO)[C@@H](O)[C@H](O)[C@H]3O)CC[C@]3(C)C(=CCC4[C@@]5(C)CC[C@H](OC6O[C@H](CO)[C@@H](O)[C@H](O[C@@H]7O[C@H](CO)[C@@H](O)[C@H](O)[C@H]7O)[C@H]6O)C(C)(C)C5CC[C@]43C)[C@@H]2C1 (some centres not stated)	-18
Clc1ccc2nc(SCc3csc(Nc4ccccc4)n3)oc2c1	42
Cc1ccc(-c2ccc3c(c2)O[C@H](CN(C)Cc2ccc(C(=O)O)cc2)[C@H](C)CN([C@H](C)CO)S3(=O)=O)cc1	28
O=C(CSc1nc(-c2ccccc2)cc(=O)[nH]1)Nc1cccc(Cl)c1Cl	47
COc1ccc(-c2nnc(SCC(=O)Nc3ccc4cn[nH]c4c3)n2-c2ccc(Cl)cc2)cc1	2
CCOC(=O)c1ccccc1NC(=O)CN1C(=O)c2cccc3cccc1c23	8
COC(=O)CCCCCCC(=O)N/N=C/c1ccc(OCCCN(C)C)cc1	-4
CC(C)=CCN(CC#Cc1ccccc1)[C@H](CO)c1ccccc1	66*
C[C@@H]1O[C@@H](O[C@@H]2[C@@H](O)[C@H](O[C@@H]3[C@@H](O)[C@@H](O)[C@H](O[C@H]4[C@H](OC(=O)[C@]56CCC(C)(C)C[C@H]5C5=CCC7[C@@]8(C)C[C@H](O)[C@H](O[C@@H]9O[C@H](C(=O)O)[C@@H](O)[C@H](O)[C@H]9O)[C@@](C)(CO)C8[C@H](O)C[C@@]7(C)[C@]5(C)C[C@H]6O)O[C@@H](CO)[C@@H]4O)O[C@H]3C)OC[C@H]2O)[C@H](O)[C@H](O)[C@H]1O (some centres not stated)	99*
CS(=O)(=O)N(CC(=O)Nc1cccc([N+](=O)[O-])c1)c1ccc(Br)cc1	-1
SMILES	PRC2 inh
COc1cc(Br)c(CN(CCc2ccc(O)cc2)C(=O)C(F)(F)F)cc1O	6
COC(=O)C(CC#Cc1ccc2c(c1)[C@]1(C(=O)N2)[C@H](C(=O)O)[C@H]2C(=O)O[C@H](c3ccccc3)[C@H](c3ccccc3)N2[C@@H]1c1ccc(OCCO)cc1)C(=O)OC	40
CC1(C)CC[C@]2(C(=O)O)CC[C@]3(C)C(=CCC4[C@@]5(C)C[C@@H](O)[C@H](O)[C@@](C)(CO)C5CC[C@]43C)[C@@H]2[C@@H]1O (some centres not stated)	55*
COc1ccc(C#Cc2ccc3c(c2)[C@]2(C(=O)N3)[C@H](c3ccccc3OCCO)N3[C@H](c4ccccc4)[C@H](c4ccccc4)OC(=O)[C@H]3[C@@H]2C(N)=O)cc1	-38
Cc1cc(C)c(NC(=O)CSc2nnc(-c3ccncc3)n2C)c([N+](=O)[O-])c1	2
Cc1ccc(-c2nc3ccccc3o2)cc1NC(=O)COc1c(C)cc(Cl)cc1Cl	-3
CC(C)(C)c1ccc(-c2nnc(SCC(=O)Nc3ccccc3)n2-c2ccccc2)cc1	-8
Cc1ccc(S(=O)(=O)N2C(=O)CCC2C(=O)Nc2ccc(Cl)c(C(F)(F)F)c2)cc1 (configuration not stated)	7
O=S(=O)(NCCCCCCc1ccccc1)c1cccc2c(Cl)cccc12	55*
COc1ccccc1NC(=O)Cn1nnc(-c2ccc(C(F)(F)F)cc2)n1	2
NC(=O)CSc1nc2ccccc2n1Cc1ccccc1F	1
CCn1c(SCC(=O)Nc2cccc(Cl)c2C)nnc1-c1ccc(Br)cc1	2
COC(=O)C(CC#Cc1ccc2c(c1)[C@]1(C(=O)N2)[C@H](C(=O)N2CCCCCCC2)[C@H]2C(=O)O[C@H](c3ccccc3)[C@H](c3ccccc3)N2[C@@H]1c1ccccc1OCCO)C(=O)OC	-10
CC(C)CC#Cc1ccc2c(c1)O[C@@H](CN(C)Cc1ccccc1)[C@@H](C)CN([C@H](C)CO)S2(=O)=O	31
C[C@H]1CN([C@@H](C)CO)S(=O)(=O)c2ccc(Br)cc2O[C@H]1CN(C)Cc1ccccc1	-5

Source: PubChem
